KKLEB tox: cytotoxicity in KKLEB CF airway cells, primary screen, cytotoxicity control for CF NF-kB inhibitor project, cell-based, uHTS, fluorescence assay plates. KKLEB CF airway cells viability, ATPlite luminescence, overnight; stronger effect = lower value; cells stimulated with P. aeruginosa culture filtrate. activity change (cytotoxicity), % at 5 µM. hit rate 0.36% among 360,000. AID 602141, 2011;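 active = corrected activity change at or below -50% at 5 µM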
Peg3 promoter: Peg3 promoter-driven luciferase inhibitors, primary screen, cell-based, HeLa, luciferase luminescence; HeLa PEG-Prom luciferase reporter, overnight; inhibition, % at 20 µM; hit rate 1.7% among 360,000;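 active = inhibition of at least 50% at 20 µM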
HIF-2a block: HIF-2a reporter inhibitors, primary screen, luminescence, 786-0 RCC cells; hit rate 0.72% among 360,000; 786-0 RCC cells HIF-2a reporter, luciferase luminescence, overnight; inhibition, % at 18.8 µM;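 active = inhibition of the luminescence signal of 40% or more relative to plate controls, in a single-dose primary screen at 18.75 µM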
MITF TRPM1 inh: inhibitors of MITF-dependent TRPM1 promoter reporter, primary screen, cell-based, SK-MEL-5, single point, luciferase; SK-MEL-5 TRPM1 promoter luciferase, 24 h; inhibition, % at 12.5 µM; hit rate 0.83% among 330,000; AID 488899, 2010;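 active = mean inhibition across replicates of 60% or more, whatever share of single replicates reaches that level; inconclusive = some that reach 60%, reason not given; inactive = mean inhibition across replicates below 60%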
CF NFkB inh: inhibitors of PAF-induced NF-kB signaling, primary screen, cell-based, GFP fluorescence, uHTS. KKLEB NF-kB-GFP reporter, GFP fluorescence overnight. inhibition, % at 5 µM. hit rate 0.86% among 360,000. AID 588850, 2011;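 active = at least 50% inhibition at 5 µM, scaled per plate between neutral and stimulator controls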;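 note: PAF is a Pseudomonas aeruginosa culture filtrate used as stimulus; plate controls were PAF-stimulated DMSO wells for no effect and unstimulated DMSO wells for full effect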
Shn3 3UTR inh: reduction of Shn3 3'UTR firefly luciferase signal, primary screen, Schnurri-3 inhibitor project, cell-based, Clone20 osteoblasts, set 2 | Clone20 osteoblast Shn3 3'UTR firefly luciferase, 24 h | AID 588674, 2011 | hit rate 0.52% among 360,000 | inhibition, % at 12.5 µM;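 active = mean inhibition of at least 75% with every replicate also reaching 75%; inconclusive = mean inhibition at least 75% but some replicate below; inactive = mean inhibition below 75%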;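 note: 0% = median of neutral control wells and 100% = pilot-screen positive control compound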
Mdm2 MdmX conf: retested Mdm2-MdmX interaction blockers, confirmation, cell-based, luminescence, single concentration, set 2; shares compounds with HIF-2a block; SaOS-2 split-luciferase Mdm2/MdmX complementation; inhibition, % at 8 µM; hit rate 99% among 740;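 active = mean inhibition of the luminescence signal across two replicates at or above 26 percent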
Target sequence (O15151 whole entry, looked up): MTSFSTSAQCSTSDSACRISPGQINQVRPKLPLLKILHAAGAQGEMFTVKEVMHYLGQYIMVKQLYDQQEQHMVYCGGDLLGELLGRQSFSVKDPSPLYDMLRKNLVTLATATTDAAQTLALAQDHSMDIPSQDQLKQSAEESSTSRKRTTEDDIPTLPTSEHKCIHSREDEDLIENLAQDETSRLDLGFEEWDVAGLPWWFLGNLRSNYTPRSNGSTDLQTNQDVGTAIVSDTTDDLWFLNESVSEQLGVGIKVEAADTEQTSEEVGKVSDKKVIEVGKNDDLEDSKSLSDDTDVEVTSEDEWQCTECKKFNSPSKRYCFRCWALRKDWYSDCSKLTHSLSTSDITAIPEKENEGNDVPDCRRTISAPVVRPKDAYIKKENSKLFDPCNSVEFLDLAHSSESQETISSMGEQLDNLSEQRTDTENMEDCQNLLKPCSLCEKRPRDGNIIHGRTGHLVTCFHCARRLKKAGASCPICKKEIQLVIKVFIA
Target sequence (Q00987 whole entry, looked up): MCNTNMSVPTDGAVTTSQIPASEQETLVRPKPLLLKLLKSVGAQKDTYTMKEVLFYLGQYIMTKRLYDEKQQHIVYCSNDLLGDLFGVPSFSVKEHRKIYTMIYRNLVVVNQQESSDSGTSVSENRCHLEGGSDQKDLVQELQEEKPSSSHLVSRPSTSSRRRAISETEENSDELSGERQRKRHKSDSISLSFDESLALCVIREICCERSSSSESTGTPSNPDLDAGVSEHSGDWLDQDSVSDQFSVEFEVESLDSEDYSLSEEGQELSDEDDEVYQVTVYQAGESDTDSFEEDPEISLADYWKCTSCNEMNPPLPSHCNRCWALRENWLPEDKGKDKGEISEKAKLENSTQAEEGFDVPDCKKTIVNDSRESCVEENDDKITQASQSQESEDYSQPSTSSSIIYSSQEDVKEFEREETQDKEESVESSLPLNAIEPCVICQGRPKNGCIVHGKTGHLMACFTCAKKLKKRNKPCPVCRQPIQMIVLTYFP
HIF-2a conf: HIF-2a reporter inhibitor retest, confirmation, luminescence, 786-0 RCC cells | hit rate 56% among 1,800 | inhibition, % at 18.8 µM | shares compounds with HIF-2a block | HIF-2a luciferase reporter luminescence, overnight;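 active = mean inhibition across four replicates of at least 40 percent at the single tested concentration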
HIF-1a cs: HIF-1a luciferase reporter signal reduction – MiaPaCa-2 cells, single concentration, counter-screen for HIF-2a inhibitor project, confirmation; MiaPaCa-2 HIF-1a luciferase reporter, desferoxamine, overnight; hit rate 72% among 1,800; inhibition, % at 18.8 µM; shares compounds with HIF-2a block;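 active = mean inhibition of the reporter signal across four replicates at the single tested dose of 50% or more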
* hit, by the source's call; ? = inconclusive; . = not tested or not shown. In the library only some 2.7% were active in any assay of this set; here they are far more common.

SMILES | KKLEB tox | Peg3 promoter | HIF-2a block | MITF TRPM1 inh | CF NFkB inh | Shn3 3UTR inh | HIF-2a conf | HIF-1a cs | others
O=c1[nH]c(/C(Cl)=C/c2c(F)cccc2Cl)nc2cc(Cl)ccc12 | -12 | -47 | -7 | 25 | 9 | -8 | . | .
CN=c1scc(C)n1/N=C/c1ccc(O)cc1 | 3 | -251 | -220 | -44 | 6 | -47 | . | .
CCOC(=O)c1c(C)nc(C)c(C(=O)OCC)c1-c1ccco1 | -4 | 22 | 25 | -1 | -4 | 9 | . | .
Cn1nc(C(=O)Nc2nc(-c3ccccn3)cs2)c2ccccc2c1=O | -6 | 11 | -16 | 9 | -4 | 51 | . | .
Cc1cc(C)c(CN2CCC(n3nccc3NC(=O)C3CCOC3)CC2)cc1C (centres undefined) | 7 | 2 | 12 | 1 | 8 | -5 | . | .
CCOc1ccc(Nc2nc(N)nc(CCl)n2)cc1 | -68* | 77* | -125 | 16 | 80* | -35 | . | . | Mdm2 MdmX conf=103*
FC(F)(F)c1nnc(-c2ccccc2)nc1Sc1ccc(Cl)cc1 | 5 | 74* | 62* | 42 | -14 | 92* | 48* | 91*
O=C(Nc1ccc(Nc2ccncc2)cc1)c1ccc([N+](=O)[O-])cc1 | -1 | 80* | 48* | 86* | 16 | 48 | -23 | 27
COc1ccc(C(=O)/C=C/C(=O)N(CC(=O)NC2CCCCC2)CC2CCCO2)c(O)c1 (centres undefined) | -17 | 106* | 94* | 98* | 48 | -8 | 99* | 107*
CCCN(CCC)C(=O)c1cn(C)c2ccc(S(=O)(=O)N3CCCC3)cc2c1=O | 11 | 12 | -5 | 8 | -2 | -27 | . | .
CCOC(=O)CNC(=O)CSc1ncnc2c1cnn2Cc1ccccc1 | -9 | -3 | 48* | 6 | 15 | -1 | 20 | 16
O=C(Nc1ccc(S(=O)(=O)N2CCCC2)cc1)c1ccc([N+](=O)[O-])o1 | -15 | 97* | 77* | . | 83* | 91* | 50* | 94*
O=C(/C=C/c1c(F)cccc1Cl)c1ccc(O)cc1 | 1 | -109 | -98 | -2 | 20 | -16 | . | . | Mdm2 MdmX conf=50*
c1ccn(-c2ncnc3sc4c(c23)CCCC4)c1 | -12 | 14 | 21 | -11 | 20 | 30 | . | .
CCCNC(=O)CS(=O)(=O)c1ccccc1 | -18 | -4 | -13 | -23 | 10 | 5 | . | .
CCC(=O)Nc1ccc(-c2ccc(N3CCC(C)CC3)nn2)cc1 | 1 | -144 | -217 | -90 | -8 | -19 | . | .
Cc1cccc(NC(=O)CNC(=O)Cn2ncc(Cl)c(Cl)c2=O)c1C | -61* | 95* | 84* | 85* | 92* | 46 | . | . | Mdm2 MdmX conf=103*
NC(=O)c1ccc(Nc2nc(C(N)COCc3ccccc3)cs2)cc1 (centres undefined) | -4 | 11 | -1 | . | 21 | -11 | . | .
COc1cc(/C=N\NC(=O)C(C)(C)O)ccc1OC/C=C/c1ccccc1 | -5 | 1 | 7 | 2 | 2 | -14 | . | .
Cc1ccc(Cl)cc1N1CCN(C(=O)CN(c2ccccc2)S(=O)(=O)N(C)C)CC1 | -15 | 22 | 11 | 9 | 19 | 6 | . | .
O=[N+]([O-])c1ccc(Cl)cc1Sc1nc2ccccc2o1 | -21 | -46 | 4 | -6 | 8 | -12 | . | .
COc1cc(/C=C(\C#N)c2nnc(N3CCOCC3)n2-c2ccccc2)ccc1O | 4 | 6 | -5 | 11 | -5 | -23 | . | .
C=CS(=O)(=O)c1ccc(Oc2ccc(S(=O)(=O)C=C)cc2)cc1 | -56* | 107* | 90* | 89* | 99* | 96* | 90* | 106*
COc1ccc(NC(=O)C2Cc3cc(S(=O)(=O)N4CCCCC4)ccc3N2C(C)=O)cc1Cl (centres undefined) | -5 | 6 | 10 | 10 | -15 | 12 | . | .
CC(C)(C)c1ccc(-c2noc(CCC(=O)Nc3cccnc3)n2)cc1 | -6 | -202 | 92* | 79* | -11 | 36 | 96* | -4
SMILES | KKLEB tox | Peg3 promoter | HIF-2a block | MITF TRPM1 inh | CF NFkB inh | Shn3 3UTR inh | HIF-2a conf | HIF-1a cs | others
CC(=O)Nc1ccc(/C=C(\C#N)C(=O)NC2CCCCC2C)cc1 (centres undefined) | -20 | 9 | 20 | -8 | -4 | -2 | . | .
O=c1c2ccccc2cnn1CCOc1ccccc1 | 3 | 44 | 54* | 58 | -27 | 58 | 64* | 71*
COC(=O)COc1ccc(S(=O)(=O)N2CCN(c3ccc(F)cc3)CC2)cc1 | 0 | -1 | 46* | -7 | 8 | -12 | 22 | 5
CCOc1cc(/C=C2\CN(CC)C/C(=C\c3ccc(O)c(OCC)c3)C2=O)ccc1O | -40 | 110* | 93* | 93* | 87* | 97* | . | . | Mdm2 MdmX conf=102*
CC(C)(C)OC(=O)NCCCCCNC(=O)c1[nH]cnc1C(=O)N[C@@H](CCCCNC(=O)OC(C)(C)C)C(=O)OC(C)(C)C | -1 | 11 | 9 | 6 | -6 | 14 | . | .
COc1ccc(C2C(O)C(c3c[nH]c4ccccc34)=NN2C(=O)CCl)cc1 (centres undefined) | -89* | 117* | 93* | 98* | 98* | 96* | 88* | 106*
COc1ccc(/C=C2\SC(=S)N(CCCC(=O)Nc3ccc(O)cc3)C2=O)cc1 | 5 | -42 | 45* | 6 | -24 | 9 | . | . | Mdm2 MdmX conf=103*
COc1ccc(NS(=O)(=O)c2cccc(NC(=O)c3ccc(Cl)nc3)c2)cc1 | -40 | 22 | 26 | 17 | 3 | 80 | . | .
CCC(=O)NC(c1cc(Cl)c2cccnc2c1O)C(C)C (centres undefined) | 7 | 35 | 16 | 38 | 1 | 69 | . | .
CC(=O)Nc1ccc(Oc2sc(C(=O)c3ccccc3)c(N)c2C#N)cc1 | -34 | 29 | 54* | 26 | 41 | 15 | 43* | 9
CC(=O)Nc1cccc(NC(=O)C(C)N2c3cccc4cccc(c34)S2(=O)=O)c1 (centres undefined) | -4 | 15 | 6 | -2 | -20 | 3 | . | .
CCOc1ccc(N2C(=O)/C(=C/c3cc(OC)c(OC)c(OC)c3)N(CC(=O)OC)C2=S)cc1 | -12 | 42 | 48* | -3 | 34 | -23 | 30 | 47
